MITF inhib – inhibitors of MITF. inhibition, % (concentration not given with the values). 37,000 tested, 0.28% active. AID 2240. TRPM1 promoter luciferase, luminescence, 24 h; in the data active = inhibition above about 85%; inconclusive = no clear call, values can overlap the other calls; inactive = below about 68%;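 note: human melanocyte line stably carrying TRPM1 promoter luciferase reporter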
Hedgehog inh – blocks Sonic Hedgehog signaling; Shh-LIGHT2 Gli-luciferase reporter, 30 h; 22,000 tested, 2.1% active; AID 2313; inhibition, % (test concentration not listed);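 active = mean inhibition across valid replicates above about 65%, limit read from the data; inconclusive = mean under the limit, yet half or more replicates past it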;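 note: pathway switched on by Shh-conditioned medium diluted 1 in 25 in low serum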
BJeLR viab HTS – lowers viability of BJeLR cells; BJeLR fibroblasts viability, CellTiterGlo ATP luminescence, 48 h; HRASV12, hTERT and SV40 LT/ST transformed; viability loss activity score, % (no concentration beside the values); 30,000 tested, 0.64% active; in the data active = viability loss activity score above about 50%; inconclusive = no clear call, values can overlap the other calls; inactive = below about 35%;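 note: higher score means fewer live cells and less ATP luminescence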
* = called active by the depositor. Only a selection was taken, and hits are over-represented in it overall.

Results for N#Cc1cccc(CSc2nnc(SCc3cccc(C#N)c3)s2)c1 ?
MITF inhib: 21; Hedgehog inh: 68*; BJeLR viab HTS: 3

How did CCC(=O)OCC(=O)[C@@]1(OC(=O)CC)[C@H](C)CC2C3C([C@@H](O)C[C@@]21C)[C@@]1(C)C=CC(=O)C=C1C[C@H]3Cl (some centres not stated) do in these assays?
MITF inhib: -2; Hedgehog inh: 68*; BJeLR viab HTS: -4

What do the screens show for `COc1ccc(CNC(=O)Cn2ccc3ccccc3c2=O)cc1`?
BJeLR viab HTS: 3

How did O=C(CN1C(=O)CC(c2ccccc2)S(=O)(=O)c2ccccc21)NC1CCCCC1 (configuration not stated) do in these assays?
BJeLR viab HTS: 0

Results for COc1ccc(CCNC(=O)c2cn(CC(C)C)c(=O)c3cc(OC)c(OC)cc23)cc1OC ?
BJeLR viab HTS: -11

How did CC/C=C\C/C=C\C/C=C\C/C=C\C/C=C\C/C=C\CCC(=O)O do in these assays?
MITF inhib: 1; Hedgehog inh: -32; BJeLR viab HTS: -5

Results for COc1ccc(OC)c(S(=O)(=O)c2ccc(Br)cc2)c1 ?
MITF inhib: 2; Hedgehog inh: -29; BJeLR viab HTS: -5

How did Cc1ccc(S(=O)(=O)N(C)C[C@@H]2Oc3c(NC(=O)C4CCCCC4)cccc3C(=O)N([C@@H](C)CO)C[C@H]2C)cc1 do in these assays?
MITF inhib: 0; Hedgehog inh: -16; BJeLR viab HTS: -3

What do the screens show for `COc1cccc(-c2cc(C(=O)N(C)c3ccccc3)no2)c1`?
BJeLR viab HTS: 1

What do the screens show for `CCOC(=O)N1CCc2c(sc3ncn(Cc4ccc(Cl)cc4)c(=O)c23)C1`?
MITF inhib: 40; Hedgehog inh: 95*; BJeLR viab HTS: -1

How did Cc1csc(NC(=O)CSc2nc(C34CC5CC(CC(C5)C3)C4)ccc2C#N)n1 do in these assays?
MITF inhib: 63; Hedgehog inh: 75*; BJeLR viab HTS: -1

How did CCn1c(-c2ccc(F)cc2)csc1=Nc1ccc(C)cc1 do in these assays?
BJeLR viab HTS: 9

Results for O=C(O)CN(c1ccccc1)S(=O)(=O)c1ccc(Cl)cc1 ?
MITF inhib: -6

How did N#C/C(=C\c1ccncc1)c1ccc(NC(N)=O)cc1 do in these assays?
MITF inhib: -66; Hedgehog inh: -12; BJeLR viab HTS: 2

Results for Cc1ccc(-c2nn(-c3ccccc3)cc2/C=N/O)cc1 ?
BJeLR viab HTS: 4

Results for Cn1c(=NC(=O)CCSc2ccccc2)sc2cc(Cl)ccc21 ?
BJeLR viab HTS: -1

How did Cc1ccc2oc(=O)n(CC(C)C)c2c1 do in these assays?
BJeLR viab HTS: 11

How did CCN1CNC(=S)N(c2ccccc2)C1 do in these assays?
BJeLR viab HTS: 4

Results for COC(=O)c1cc(N)c(Cl)s1 ?
BJeLR viab HTS: 0

What do the screens show for `O=C(Sc1ccccn1)N1c2ccccc2Sc2ccccc21`?
BJeLR viab HTS: 4

How did COc1ccc(S(=O)(=O)Nc2ccc3c(c2)C(=O)N([C@H](C)CO)C[C@@H](C)[C@@H](CN(C)Cc2ccc(Oc4ccccc4)cc2)O3)cc1 do in these assays?
MITF inhib: 40; Hedgehog inh: 68*; BJeLR viab HTS: -6

How did Cc1ccc(S(=O)(=O)Nc2ccc(-c3csc(-c4ccccc4)n3)cc2)cc1 do in these assays?
BJeLR viab HTS: -4

Results for COc1ccc(S(=O)(=O)Nc2cccc3c2O[C@@H](CN(C)CC2CCCCC2)[C@@H](C)CN([C@H](C)CO)C3=O)cc1 ?
MITF inhib: 2; Hedgehog inh: 71*; BJeLR viab HTS: 5

What do the screens show for `C=CCn1c(SCc2ccc(Cl)cc2)nc2cc(C(=O)NCc3ccco3)ccc2c1=O`?
BJeLR viab HTS: 1

Results for COc1cc([C@@H]2c3cc4c(cc3C(OC3O[C@@H]5COC(C)O[C@H]5[C@H](O)[C@H]3O)C3COC(=O)[C@@H]32)OCO4)cc(OC)c1O (some centres not stated) ?
MITF inhib: 38; Hedgehog inh: 31; BJeLR viab HTS: 8

How did OC(COc1ccc(F)cc1)(c1ccc(Cl)cc1)c1ccc(Cl)cc1 do in these assays?
MITF inhib: 38; Hedgehog inh: 75*; BJeLR viab HTS: 2

How did CCCOc1ccc2nc(NC(=O)OC)[nH]c2c1 do in these assays?
MITF inhib: -1; Hedgehog inh: 49; BJeLR viab HTS: 58*

Results for Cc1ccc2nc3c(c(C(=O)O)c2c1)CC(C(C)(C)C)CC3 (configuration not stated) ?
BJeLR viab HTS: -1

Results for COc1cc(O)cc(/C=C/c2ccccc2)c1 ?
MITF inhib: -10; Hedgehog inh: -23; BJeLR viab HTS: 1

Results for Cc1cc(N2CCCC2)nc2ccc(NC(=S)NC3CCCC3)cc12 ?
BJeLR viab HTS: 9

Assay outcomes deposited in PubChem BioAssay by Broad Institute.
